Holding throughout (experiment): protein-binding microarray (PBM); PBM: ~300 nM protein, 6 mM HEPES pH 7.8, 80 mM KCl, 0.5 mM EDTA, 0.5 mM EGTA, 6% glycerol, 35 ng/ul poly-dIdC, 1% milk, 1 h, room temperature; Ap Aiptasia and Nv Nematostella (sea anemones) / Co Capsaspora / Aq Amphimedon (sponge) / Dm Drosophila / Hu human; RHD is the Rel homology domain; high values mean tight binding
What all share (settings): dsDNA, one strand shown

The target of one experiment is T1, GST-Ap-NF-kB RHD (Exaiptasia pallida (Aiptasia), UniProt A0A913YAJ5 2-422).
T1 sequence: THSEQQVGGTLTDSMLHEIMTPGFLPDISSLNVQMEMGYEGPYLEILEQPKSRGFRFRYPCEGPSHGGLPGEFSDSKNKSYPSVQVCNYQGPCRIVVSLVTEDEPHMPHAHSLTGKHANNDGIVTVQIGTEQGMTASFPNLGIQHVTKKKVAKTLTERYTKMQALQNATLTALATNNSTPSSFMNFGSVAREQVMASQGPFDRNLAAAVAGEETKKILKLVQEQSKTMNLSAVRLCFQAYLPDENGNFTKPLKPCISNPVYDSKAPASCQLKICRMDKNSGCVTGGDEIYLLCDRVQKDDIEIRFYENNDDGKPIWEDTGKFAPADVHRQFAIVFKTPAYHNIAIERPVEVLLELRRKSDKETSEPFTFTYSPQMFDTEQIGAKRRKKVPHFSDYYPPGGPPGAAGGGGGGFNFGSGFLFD

Experiment [1] has as its target T2, GST-Nv-NF-kB (Cys allele) (Nematostella vectensis, UniProt E5G601 2-411).
T2 sequence: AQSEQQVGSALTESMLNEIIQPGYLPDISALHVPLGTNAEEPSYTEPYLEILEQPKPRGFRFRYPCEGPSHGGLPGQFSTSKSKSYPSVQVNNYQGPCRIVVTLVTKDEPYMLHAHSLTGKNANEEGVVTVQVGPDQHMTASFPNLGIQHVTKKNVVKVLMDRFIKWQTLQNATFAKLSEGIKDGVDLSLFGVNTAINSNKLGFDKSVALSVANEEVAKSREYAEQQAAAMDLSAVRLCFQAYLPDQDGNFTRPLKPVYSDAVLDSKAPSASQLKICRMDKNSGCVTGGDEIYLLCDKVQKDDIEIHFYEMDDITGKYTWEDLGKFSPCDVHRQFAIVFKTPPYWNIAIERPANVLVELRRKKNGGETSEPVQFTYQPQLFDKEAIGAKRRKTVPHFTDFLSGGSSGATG

Experiment [2] deals with T3, GST-Nv-NF-kB (Ser allele) (Nematostella vectensis, UniProt A7UNT2 2-411).
T3 sequence: T2 sequence with Q21R, C66S, S207N, E215Q, V217A, E225K, A268E, D399E

The target in the next experiment is T4, GST-Dm-Relish (Drosophila melanogaster, UniProt Q94527 99-473).
T4 sequence: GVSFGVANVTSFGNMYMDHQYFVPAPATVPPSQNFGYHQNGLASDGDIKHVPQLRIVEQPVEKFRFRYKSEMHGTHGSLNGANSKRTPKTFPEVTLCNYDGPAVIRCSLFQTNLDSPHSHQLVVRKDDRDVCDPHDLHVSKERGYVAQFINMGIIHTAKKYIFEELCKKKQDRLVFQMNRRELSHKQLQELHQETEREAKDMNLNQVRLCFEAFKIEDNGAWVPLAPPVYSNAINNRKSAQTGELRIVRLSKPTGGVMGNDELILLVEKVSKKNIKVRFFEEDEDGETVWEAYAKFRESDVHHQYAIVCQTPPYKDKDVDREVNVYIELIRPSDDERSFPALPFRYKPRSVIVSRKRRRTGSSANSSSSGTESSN

Another experiment deals with T5, GST-Aq-NF-kB (Amphimedon queenslandica, UniProt A9Y5G7 2-389).
T5 sequence: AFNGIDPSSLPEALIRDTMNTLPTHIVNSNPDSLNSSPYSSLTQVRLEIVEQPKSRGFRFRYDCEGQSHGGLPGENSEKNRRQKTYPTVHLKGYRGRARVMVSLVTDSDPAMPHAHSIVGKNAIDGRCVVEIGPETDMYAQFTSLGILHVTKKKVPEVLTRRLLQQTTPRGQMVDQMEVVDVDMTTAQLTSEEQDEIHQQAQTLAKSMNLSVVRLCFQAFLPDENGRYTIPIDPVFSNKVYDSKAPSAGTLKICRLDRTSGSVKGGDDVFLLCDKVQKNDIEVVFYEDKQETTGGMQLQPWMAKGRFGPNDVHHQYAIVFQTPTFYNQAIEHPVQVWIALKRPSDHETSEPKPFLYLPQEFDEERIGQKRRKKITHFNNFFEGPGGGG

For another experiment, the target named is GST-Hu-p50 (Homo sapiens, UniProt P19838 7-356).
GST-Hu-p50, sequence (P19838 7-356): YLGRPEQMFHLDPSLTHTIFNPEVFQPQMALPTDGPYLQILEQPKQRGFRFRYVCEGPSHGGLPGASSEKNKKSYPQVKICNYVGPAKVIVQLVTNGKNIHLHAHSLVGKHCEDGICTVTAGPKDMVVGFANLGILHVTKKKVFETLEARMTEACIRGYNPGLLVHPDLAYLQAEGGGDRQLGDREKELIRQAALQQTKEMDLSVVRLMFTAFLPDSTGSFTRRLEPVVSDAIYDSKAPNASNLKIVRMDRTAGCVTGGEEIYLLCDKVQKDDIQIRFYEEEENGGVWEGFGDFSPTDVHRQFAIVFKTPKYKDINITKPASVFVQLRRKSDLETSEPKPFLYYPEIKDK
The next experiment deals with T6, GST-Co-NF-kB (Capsaspora owczarzaki, UniProt F1ARL5 200-546).
T6 sequence: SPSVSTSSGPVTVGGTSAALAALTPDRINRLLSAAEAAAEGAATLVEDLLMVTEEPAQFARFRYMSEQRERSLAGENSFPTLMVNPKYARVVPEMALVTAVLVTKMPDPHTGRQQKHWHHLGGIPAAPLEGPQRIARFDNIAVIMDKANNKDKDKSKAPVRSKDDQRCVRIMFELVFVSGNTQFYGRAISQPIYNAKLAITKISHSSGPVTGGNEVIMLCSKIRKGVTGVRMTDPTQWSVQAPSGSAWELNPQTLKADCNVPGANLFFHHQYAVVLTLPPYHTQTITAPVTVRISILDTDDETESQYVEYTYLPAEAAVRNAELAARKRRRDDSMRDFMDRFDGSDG

Where a chain is given by its changes, count along the chain named.

Turning to “CCGATTAACATCAGGGACTTCACTGATGTTAATCGGGTCTTGATTCGCTTGACGCTGCTG”, the binding signal in the experiment with GST-Ap-NF-kB RHD is 3.82 z-score; in experiment [1], 4.27 z-score; in experiment [2], 4.08 z-score; with GST-Dm-Relish, 7.9 z-score; with GST-Aq-NF-kB, 5.14 z-score; with GST-Hu-p50 it was 4.12 z-score.
As for “CCGATTAACATCAGGAGAGTCCCTGATGTTAATCGGGTCTTGATTCGCTTGACGCTGCTG”, the binding signal with GST-Ap-NF-kB RHD amounted to 4.86 z-score; in experiment [1] it was 5.29 z-score; in experiment [2], 3.96 z-score; in the experiment with GST-Dm-Relish, 3.65 z-score; with GST-Aq-NF-kB, 7.1 z-score; with GST-Hu-p50 it was 3.89 z-score.
Consider “CCGATTAACATCACGGGATTTCGTGATGTTAATCGGGTCTTGATTCGCTTGACGCTGCTG”, for which the binding signal in the experiment with GST-Ap-NF-kB RHD was 1.77 z-score; in experiment [1] it was 1.88 z-score; in experiment [2], 1.43 z-score; with GST-Dm-Relish, 3.68 z-score; with GST-Aq-NF-kB, 1.91 z-score; with GST-Hu-p50, 2.12 z-score.
Regarding “CCGATTAACATCAGGAAATTACCTGATGTTAATCGGGTCTTGATTCGCTTGACGCTGCTG”, the binding signal is 1.96 z-score with GST-Ap-NF-kB RHD; 4.03 z-score in experiment [1]; 5.26 z-score in experiment [2]; 4.76 z-score in the experiment with GST-Dm-Relish; 5.23 z-score in the experiment with GST-Aq-NF-kB; 3.82 z-score with GST-Hu-p50.
“CCGATTAACATCAGGGACTTCTATGATGTTAATCGGGTCTTGATTCGCTTGACGCTGCTG”: the binding signal with GST-Ap-NF-kB RHD was 5.47 z-score; in experiment [1] it was 6.35 z-score; in experiment [2], 7.05 z-score; with GST-Dm-Relish, 3.93 z-score; with GST-Aq-NF-kB it was 5.24 z-score; with GST-Hu-p50, 5.28 z-score.
As to “CCGATTAACATCAGGGACATCCCTGATGTTAATCGGGTCTTGATTCGCTTGACGCTGCTG”, the binding signal was found to be 5.51 z-score in the experiment with GST-Ap-NF-kB RHD; 6.99 z-score in experiment [1]; 4.22 z-score in experiment [2]; 7.71 z-score with GST-Dm-Relish; 7.32 z-score in the experiment with GST-Aq-NF-kB; 3.84 z-score with GST-Hu-p50.
In the case of “CCGATTAACATCAGGGAATTTAATGATGTTAATCGGGTCTTGATTCGCTTGACGCTGCTG”, the binding signal with GST-Ap-NF-kB RHD was found to be 3.7 z-score; in experiment [1], 6.07 z-score; in experiment [2] it was 6.59 z-score; in the experiment with GST-Co-NF-kB, 4.07 z-score; with GST-Dm-Relish, 4.24 z-score; in the experiment with GST-Aq-NF-kB it was 5.09 z-score. This sequence returned a binding signal in the experiment with GST-Hu-p50 of 4.45 z-score.
As for “CCGATTAACATCAGGGAAAACCCTGATGTTAATCGGGTCTTGATTCGCTTGACGCTGCTG”, the binding signal in the experiment with GST-Ap-NF-kB RHD amounted to 7.33 z-score; in experiment [1] it was 9.72 z-score; in experiment [2], 7.71 z-score; with GST-Co-NF-kB it was 3.49 z-score; with GST-Dm-Relish it was 9.01 z-score; with GST-Aq-NF-kB it was 10.2 z-score. The sequence also came in with a binding signal in the experiment with GST-Hu-p50 of 5.66 z-score.
“CCGATTAACATCAGGGATTGCCCTGATGTTAATCGGGTCTTGATTCGCTTGACGCTGCTG”: the binding signal was found to be 4.32 z-score in the experiment with GST-Ap-NF-kB RHD; 3.8 z-score in experiment [1]; 1.87 z-score in experiment [2]; 5.25 z-score with GST-Dm-Relish; 6.11 z-score with GST-Aq-NF-kB; 2.54 z-score with GST-Hu-p50.
As for “CCGATTAACATCAGACTTTTCCCTGATGTTAATCGGGTCTTGATTCGCTTGACGCTGCTG”, the binding signal with GST-Ap-NF-kB RHD turned out to be 2.88 z-score; in experiment [1], 4.94 z-score; in experiment [2], 5.24 z-score; with GST-Co-NF-kB, 4.28 z-score; with GST-Dm-Relish, 1.62 z-score; with GST-Aq-NF-kB it was 4.8 z-score. In the experiment with GST-Hu-p50, the binding signal came to 3.13 z-score.
With “CCGATTAACATCACACATTCCCCTGATGTTAATCGGGTCTTGATTCGCTTGACGCTGCTG”, the binding signal in the experiment with GST-Ap-NF-kB RHD was 6.52 z-score; in experiment [1], 7.88 z-score; in experiment [2], 8.75 z-score; with GST-Co-NF-kB, 5.83 z-score; with GST-Dm-Relish, 2.91 z-score; with GST-Aq-NF-kB, 5.41 z-score. Further, the binding signal in the experiment with GST-Hu-p50 is 5.28 z-score.
Consider “CCGATTAACATCAGGGAATCCCATGATGTTAATCGGGTCTTGATTCGCTTGACGCTGCTG”, for which the binding signal stood at 5.36 z-score with GST-Ap-NF-kB RHD; 4.92 z-score in experiment [1]; 4.14 z-score in experiment [2]; 2.97 z-score with GST-Co-NF-kB; 10.4 z-score with GST-Dm-Relish; 6.45 z-score with GST-Aq-NF-kB. Besides, the binding signal with GST-Hu-p50 is 4.13 z-score.
Consider “CCGATTAACATCAGGGTTTTTAGTGATGTTAATCGGGTCTTGATTCGCTTGACGCTGCTG”, for which the binding signal was 2.02 z-score in the experiment with GST-Ap-NF-kB RHD; 1.3 z-score in experiment [1]; 2.09 z-score in experiment [2]; 2.9 z-score with GST-Dm-Relish; 2.58 z-score with GST-Aq-NF-kB; 1.99 z-score with GST-Hu-p50.
